Measurements: PubChem BioAssay AID651640 (Broad Institute, 2012)
Screen size: about 350,000 compounds; about 6,000 (1.7%) were called active. Inconclusive results (about 5%) are left out. Cut-off read from the data, not from the text of the source: active = CPE inhibition above about 20% (passing the limit was not always enough); inconclusive = no clear call, values can overlap the other calls; tested in BHK-21 cells. Shown is part of a subset that was picked to be rich in actives.

Assay: protection of cells from dengue 2 killing – plate reader, single concentration, primary screen (AID 651640);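 note: 0% = median of neutral control wells and 100% = median of positive control wells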
Conditions: DENV2-infected cells, cytopathic effect rescue, at 9.99 µM, hits give high values
With `CN1C(=O)c2cc(NC(=O)c3cnccn3)ccc2OC[C@@H]2O[C@H](CC(=O)O)CC[C@@H]21` the CPE inhibition was 0.738% (inactive).
For `COc1cc2c(cc1OC)C(c1cccc([N+](=O)[O-])c1)=NCC2`, the CPE inhibition was 3% (inactive).
With `C[C@@H]1CN([C@@H](C)CO)S(=O)(=O)c2ccc(-c3ccccc3F)cc2O[C@H]1CN(C)Cc1cncnc1` the CPE inhibition was -7.02% (inactive).
For `CNC[C@H]1Oc2cc(C#CC(C)(C)O)ccc2S(=O)(=O)N([C@@H](C)CO)C[C@@H]1C`, the CPE inhibition was 29.3% (active).
In the case of `CCC(=O)N1[C@@H](CO)[C@@H](c2ccccc2)C12CN(C(=O)c1cnccn1)C2`, the CPE inhibition is reported as 21.9% (active).
With `COc1cc2c(=O)n(C)c3ccccc3c2cc1OC` the CPE inhibition was 0.702% (inactive).
For `CC(C)NC(=O)N(C)C[C@H]1Oc2ccc(N(C)C)cc2C(=O)N([C@@H](C)CO)C[C@H]1C`, the CPE inhibition was -2.75% (inactive).
For `Cc1cccc(C(=O)NC2CCN(CC(=O)Nc3cccc(Cl)c3)CC2)c1`, the CPE inhibition was 39% (active).
With `C[C@H](CO)N1C[C@H](C)[C@@H](CN(C)Cc2ccc(Cl)c(Cl)c2)Oc2ccc(NC(=O)Nc3ccc(C(F)(F)F)cc3)cc2CC1=O` the CPE inhibition was -2.55% (inactive).
In the case of `O=C(C1CCCCC1)N1CC(=O)N2[C@H](CO)[C@H](c3ccc(Br)cc3)[C@H]2C1`, the CPE inhibition is reported as -9.75% (inactive).
With `COCc1cn(CC[C@@H]2CC[C@@H](NC(=O)Nc3ccc(C(F)(F)F)cc3)[C@H](CO)O2)nn1` the CPE inhibition was 2.57% (inactive).
For `COc1ccc(CC(=O)Nc2nc(-c3ccc(F)c(F)c3)cs2)cc1OC`, the CPE inhibition was -4.33% (inactive).
In the case of `CC(C)NC(=O)N1C[C@H]2[C@@H](c3ccccc31)[C@H](CO)N2C(=O)c1ccccc1F`, the CPE inhibition is reported as -10% (inactive).
For `O=C(Nc1ccc(C(F)(F)F)cc1)N[C@@H]1CC[C@H](CCNC(=O)c2ccccc2F)O[C@@H]1CO`, the CPE inhibition was 5.46% (inactive).
In the case of `Cc1ccccc1S(=O)(=O)N1[C@@H](c2cccc(Cl)c2)C(C(=O)OC(C)(C)C)=CC[C@H]1c1ccc(Cl)cc1`, the CPE inhibition is reported as -8.63% (inactive).
With `CCC(=O)N1CCC2(CC1)CN(Cc1cccc(OC)c1)[C@@H](CO)c1[nH]c3cc(OC)ccc3c12` the CPE inhibition was -4.07% (inactive).
For `Cc1ccc(S(=O)(=O)Nc2ccc3c(c2)C(=O)N([C@H](C)CO)C[C@H](C)[C@H](CN(C)Cc2ccc(Cl)c(Cl)c2)O3)cc1`, the CPE inhibition was -4.04% (inactive).
For `C[C@H]1CN([C@@H](C)CO)C(=O)Cc2cc(NC(=O)Nc3ccc(C(F)(F)F)cc3)ccc2O[C@H]1CN(C)Cc1ccc(C(=O)O)cc1`, the CPE inhibition was 16.5% (inactive).
With `COc1ccc(CCNC2=CC(=O)CC(C)(C)C2)cc1` the CPE inhibition was 16.6% (inactive).
With `Cc1ccc(O)c(CCc2ccccc2)n1` the CPE inhibition was 1.33% (inactive).
With `C[C@@H]1CCCCO[C@@H](CN(C)C(=O)C2CCCCC2)[C@H](C)CN([C@H](C)CO)C(=O)c2cc(NC(=O)CCC(F)(F)F)ccc2O1` the CPE inhibition was 74.2% (active).
With `COc1ccccc1C#Cc1ccc([C@@H]2[C@@H](CO)N(C(=O)C3CC3)[C@H]2C#N)cc1` the CPE inhibition was 1.77% (inactive).
For `C[C@@H]1CCCCO[C@@H](CN(C)C(=O)Nc2ccc(F)cc2)[C@H](C)CN([C@@H](C)CO)C(=O)c2cc(NS(=O)(=O)c3ccccc3)ccc2O1`, the CPE inhibition was -1.25% (inactive).
With `O=C(NC[C@@H]1N[C@@H](CO)[C@H]1c1ccc(-c2cccnc2)cc1)c1cccc(F)c1` the CPE inhibition was 41.5% (active).
In the case of `C/C=C/c1cnc2c(c1)C(=O)N([C@@H](C)CO)C[C@@H](C)[C@H](CN(C)C(=O)c1cnccn1)O2`, the CPE inhibition is reported as -1.7% (inactive).
